Among all 140,000 compounds or so, about 2,100 (1.5%) were called active. No stated cut-off is given here; in the data, active means protection mostly above about 24% (no sharp cut-off); inactive means mostly below about 26%. Many of the other results were omitted from the sample, so actives are more common in it than they were.
assay: compounds protecting cells from measles virus cytopathic effect, primary screen, measles RdRp inhibitor project, single point, MLSMR library, absorbance (AID 841); conditions: Measles virus-infected cells, CPE protection, at 4 µM, stronger effect = higher value

| Structure (SMILES) | protection (pct of control) |
| --- | --- |
| Cn1c(C(=O)N2CCC(C(=O)N3CCC4(CC3)OCCO4)CC2)cc2sccc21 | 8.88% (inactive) |
| CNC(=O)N(C)c1nnc(C(C)(C)C)s1 | 54.7% (active) |
| COc1ccc(C2N3CC(C)(C)CN23)cc1 (stereo not given) | 8.77% (inactive) |
| c1ccc2sc(C3CCCNC3)nc2c1 (stereo not given) | 54.6% (active) |
| O=C(C1CC(=O)N(C2CCCC2)C1)N1CCC2(CC1)OCCO2 (stereo not given) | 38.9% (active) |
| CCOC(=O)CC1=C(C(=O)OCC)C2(C(=O)N1)C(C(=O)OC)=C(N)Oc1ccccc12 (stereo not given) | 9.79% (inactive) |
| CC(=O)Nc1ccccc1C(=O)OCC(=O)c1cccc2ccccc12 | 26.2% (inactive) |
| COC(=O)CN1C(=O)C2(C(C(=O)OC)=C(N)Oc3ccccc32)C2=C1CC(C)(C)CC2=O (stereo not given) | 2.86% (inactive) |
| CC(=O)N(C1=NCCCS1)c1ccccc1F | 62.1% (active) |
| Cc1nn(Cc2ccccc2Cl)c(Cl)c1C(=O)OC(C(=O)NC(N)=O)C(C)C (stereo not given) | 14% (inactive) |
| CCC(=O)CC(c1ccc([N+](=O)[O-])cc1)c1c(O)c2ccccc2oc1=O (stereo not given) | 15.5% (inactive) |
| CCN(N=Nc1nonc1OC)c1nonc1OC | 5.4% (inactive) |
| Cc1nc2ccccn2c1P(=S)(N1CCCCC1)N1CCCCC1 | 4.18% (inactive) |
| O=C1NC(=O)C(CCc2ccccn2)(Cc2cccc(Cl)c2Cl)C(=O)N1c1ccc(Br)cc1 (stereo not given) | 10.4% (inactive) |
| CN1CCN(c2cc(N3CCNCC3)ccc2[N+](=O)[O-])CC1 | 21.6% (inactive) |
| COC(=O)C(O)(c1ccc(NC(=O)c2ccco2)c(OC)c1)C(F)(F)F (stereo not given) | 3.68% (inactive) |
| Cc1ccnc(-n2c(C)cc(/C=C3\C(=O)NC(=S)N(C)C3=O)c2C)c1 | 5.91% (inactive) |
| Cc1ccc(N2C(=O)NC(=O)C(CCc3ccncc3)(Cc3cccc(Cl)c3Cl)C2=O)cc1 (stereo not given) | 7.36% (inactive) |
| COc1c(O)ccc2c1-c1c3c(cc4c1C(C2)N(C)CC4)OCO3 (stereo not given) | 6.07% (inactive) |
| O=c1[nH]c(=S)n(C2CC2)c(O)c1/C=N/N1CCOCC1 | 5.81% (inactive) |
| C=CCN1C(=O)C2(C(C(=O)OCC)=C(N)Oc3c2c(=O)oc2ccccc32)c2ccccc21 (stereo not given) | 81% (active) |
| CN(C)c1ccc(/C=C2\CC3C4CC=C5CC(O)CCC5(C)C4CCC3(C)C2=O)cc1 (stereo not given) | 2.96% (inactive) |
| CN(C)C(=O)Oc1ccc(OCc2cccc[n+]2C)cc1 | 6.21% (inactive) |
| CCOC(=O)C(O)(c1ccc(NC(=O)c2ccco2)c(OC)c1)C(F)(F)F (stereo not given) | 39.8% (active) |
| Cc1cccc(-n2c(O)c(/C=N/N3CCOCC3)c(=O)[nH]c2=S)c1 | 1.74% (inactive) |
| CC(C(=O)Nc1ccc(Cl)cc1Cl)N1CC=C(c2ccccc2)CC1 (stereo not given) | 9.49% (inactive) |
| CC(C)N(CC#CCC1(O)c2ccccc2-c2ccccc21)C(C)C | 14.5% (inactive) |
| CCOC(=O)C(O)(c1ccc(N=Cc2ccccc2O)c(C)c1)C(F)(F)F (stereo not given) | 5.53% (inactive) |
| Cc1cccc(OP(=O)(Oc2cccc(C)c2)OC(c2ccccc2)C(F)(F)F)c1 (stereo not given) | 1.45% (inactive) |
| CCOC(=O)C(O)(c1ccc(N)c(OC)c1)C(F)(F)F (stereo not given) | 3.68% (inactive) |
